Screening results deposited in PubChem BioAssay by The Scripps Research Institute Molecular Screening Center.
This is a sample that favours compounds with a hit; in the whole collection about 4.1% have one here.
hgDAF12 agonist: hgDAF-12 agonism, primary luciferase screen; 370,000 compounds, 1.8% hits; activation, % at 6.8 µM; HEK293 GAL4-hgDAF12 UAS-luciferase reporter, agonist luminescence; normalized to butyrate control; AID 687014;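 active = activation above a cutoff set at the mean of all screened compounds plus 3 SD, cut at about 10% in these data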;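 note: 0% = DMSO wells and 100% = sodium butyrate wells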
ssDAF-12 act: activates DAF-12 receptor from parasite S. stercoralis; activation, % at 6.8 µM; 370,000 compounds, 1% hits; HEK293 ssDAF-12/GRIP1 lit1-tk-luc reporter, luminescence; % of 3 µM dafachronic acid response;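 active = activation above the mean over all tested compounds plus 3 SD, cut at about 0.9% in these data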;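 note: 0% = DMSO-only wells and 100% = 3 µM delta7-dafachronic acid wells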
DAX1 inh-1: DAX1 (NR0B1) inhibition, primary screen. 370,000 compounds, 1.1% hits. HEK293T StAR-luciferase reporter, SF-1/DAX-1 repression relief. inhibition, % at 6.8 µM;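 active = inhibition above the mean over all tested compounds plus 3 SD, cut at about 3.6% in these data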;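 note: 0% = DAX-1 cells with DMSO and 100% = cells lacking DAX-1 with DMSO; higher inhibition means more luminescence from relief of DAX-1 repression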
DAX1 inh-2: NR0B1 (DAX1) inhibition; inhibition, % at 6.75 µM; HEK293 Gal4-DAX1 luciferase reporter, luminescence; P51843; 340,000 compounds, 0.99% hits;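 active = inhibition above the mean over all tested compounds plus 3 SD, cut at about 4.2% in these data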;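 note: 0% = DAX1-transfected cells with DMSO and 100% = empty-vector control cells with DMSO; inhibition shows as a rise in luminescence from relieved DAX1 repression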
Target sequence (P51843 207-470 limits assumed): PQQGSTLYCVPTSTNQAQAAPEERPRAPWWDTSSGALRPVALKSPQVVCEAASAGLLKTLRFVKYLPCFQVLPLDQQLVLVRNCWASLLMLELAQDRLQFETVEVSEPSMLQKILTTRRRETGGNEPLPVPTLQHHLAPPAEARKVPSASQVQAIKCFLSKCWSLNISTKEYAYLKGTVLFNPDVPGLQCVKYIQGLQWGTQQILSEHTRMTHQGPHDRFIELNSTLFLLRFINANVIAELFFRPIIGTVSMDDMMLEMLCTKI
hcDAF12 agonist: activators of H. contortus DAF-12 nuclear receptor; 370,000 compounds, 1.4% hits; HEK293 hcDAF-12 lit1-tk-luc reporter, luminescence; 0% DMSO, 100% Δ7-dafachronic acid; activation, % at 6.8 µM;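 active = activation above the mean of all tested compounds plus 3 SD, cut at about 5.5% in these data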;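 note: 100% = response to 3 µM Δ7-dafachronic acid high control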
Active calls of the source: *; / = no result given.

SMILES	hgDAF12 agonist	ssDAF-12 act	DAX1 inh-1	DAX1 inh-2	hcDAF12 agonist
O=C(CNS(=O)(=O)c1cccc(Cl)c1)Nc1ccc(-c2nc3ccccc3s2)cc1	11.1*	0.0	2.5	1.7	2.8
COc1cccc(/C=N/n2c(=O)[nH]c3ccccc32)c1OC	2.1	-1.2	1.3	4.9*	0.2
Cc1cc(NCCCn2ccnc2)n2nc(-c3ccc(Cl)cc3)cc2n1	3.1	-1.1	0.0	-0.3	3.2
O=C(CC1CCCC1)Nc1nnc(C2CC2)s1	3.4	-1.0	-0.1	4.6*	-0.2
Cc1ccnc(NS(=O)(=O)c2ccc(N3C(=O)Nc4ccccc4N3O)cc2)c1	0.4	-1.1	0.8	0.4	1.2
O=C(O)Cc1ccc(NS(=O)(=O)c2ccc3c(c2)OCCO3)cc1	-1.0	-2.1	0.3	1.2	0.1
CCc1cc(C(=O)Nc2nc(-c3ccccn3)cs2)sc1C	5.4	-0.3	-1.3	6.7*	3.9
CCOC(=O)[C@]12CCCC3=C1N(CCC3)C(=O)[C@@H](CC(=O)NCc1cccc(C(F)(F)F)c1)C2	-3.1	-1.4	-1.8	/	-0.6
CC1=C/C(=N\NC(=S)NCCc2ccccc2)CC(C)(C)C1	5.4	-1.1	1.6	1.4	4.8
O=c1[nH]c2ccccc2nc1/C=C/c1ccccc1	12.1*	0.8	2.6	1.1	6.4*
O=C(N/N=C\c1ccc(-c2cccc(Cl)c2)o1)C(=O)NC1CCCC1	-0.2	-0.9	0.3	7.0*	-0.5
O=C(CN1C(=O)NC2(CCCCCC2)C1=O)Nc1ccc(OC(F)(F)F)cc1	-4.0	-1.3	-1.9	-1.6	-2.4
Cc1cccc2c1NC(=O)C2=O	-0.7	-0.6	0.9	0.2	0.8
CC(C)c1ccc2oc(-c3ccc(NC(=O)c4ncn[nH]4)cc3)nc2c1	7.2	-0.5	4.0*	-0.4	0.8
CCc1noc2cc(-c3ccccc3)n(C)c(=O)c12	13.2*	-0.4	3.1	/	3.2
COc1ccc(CC(=O)OCC(=O)Nc2ccc(Cl)cc2C)cc1	-0.9	-1.1	0.2	-0.8	-0.2
Cc1cc(C(=O)N2CCC(CO)(Cc3cccc(C(F)(F)F)c3)CC2)n[nH]1	-1.7	-1.1	0.4	-0.7	-0.7
CCOC(=O)/C(N=Nc1ccc(F)cc1)=C(/O)c1ccc([N+](=O)[O-])cc1	-0.5	-0.8	-0.5	-1.4	-1.9
COC(=O)[C@]12C[C@H](CC(=O)NCc3ccccc3)C(=O)N(Cc3ccc4c(c3)OCO4)C1=C[C@H](COCc1ccccc1)O[C@@H]2C	1.4	-0.8	-0.4	/	-0.1
CC(=O)Nc1ccc(-c2cn3ccsc3n2)cc1	11.6*	0.1	0.6	0.1	2.2
CC1=NN(C(N)=S)C(=O)C1N=Nc1ccc(C)c(Br)c1 (stereo not drawn)	7.6	0.1	1.2	2.4	6.1*
CCN(C(=O)[C@@H](C)[C@@H](O)c1ccc(C(C)=O)cc1)c1ccccc1	-1.7	0.0	-1.3	/	-1.0
CCC[C@H]1[C@@H](OC(=O)NCc2cccs2)CC[C@@]23CCCN2C(=O)CCC[C@@H]13	1.1	-1.2	/	/	-0.8
CCOC(=O)CC(=O)Nc1nnc(C(C)C)s1	-1.4	-0.8	0.0	5.3*	-0.7
CCOc1ccc(/C=C/C(=O)c2ccccc2)cc1	8.3	-0.2	1.6	3.8	6.2*
SMILES	hgDAF12 agonist	ssDAF-12 act	DAX1 inh-1	DAX1 inh-2	hcDAF12 agonist
O=C1CC(c2ccc(S(=O)(=O)NCc3ccccc3)cc2)CN1 (stereo not drawn)	0.2	-1.1	0.3	5.6*	0.8
C[C@H]1/C=C/CC(=O)N[C@@H](c2ccc3ccccc3c2)[C@@H](C)/C=C/CC(=O)N[C@H]1c1ccc2ccccc2c1	0.7	0.2	-0.7	/	-2.5
CCOC(=O)c1ccc2nc(C)c(C)nc2c1	4.0	-0.6	0.4	0.4	5.6*
COc1ccc(C2CC(c3ccc4ccccc4c3OC(C)=O)=NN2C(C)=O)cc1 (stereo not drawn)	6.3	-0.9	0.9	5.4*	2.1
COC(=O)[C@]12C[C@H](CC(=O)N3CCN(C(=O)c4ccco4)CC3)C(=O)N(Cc3cccc4ccccc34)C1=C[C@H](C(C)C)O[C@@H]2C1CC1	-2.5	-1.5	0.1	/	-3.1
CCCCC(=O)Nc1cc(C)c(NC(=O)c2cccs2)cn1	0.3	-1.6	0.3	-0.4	-1.7
CCCOc1ccc(C(=O)Nc2ccccc2[N+](=O)[O-])cc1	13.1*	-0.4	0.5	1.1	3.9
CC1(c2nnnn2Cc2ccccc2)CN(S(C)(=O)=O)CC(=O)N1Cc1cccs1 (stereo not drawn)	3.5	-0.9	0.8	/	-2.2
CCc1c(C(=O)Nc2cc(C)ccc2OC)[nH]c(C)c1C(C)=O	0.7	0.0	-0.6	0.4	5.6*
O=C(CCc1ccccc1)N[C@H]1C(=O)CCC[C@]12C(=O)N(Cc1ccccc1)c1ccccc12	-2.5	-1.5	-0.9	/	-0.9
Cc1ccccc1C(=O)NC[C@@H]1CCCN2CCCC[C@H]12	-1.7	-1.5	-0.3	4.5*	2.4
CN(C)/C=N/c1ncc(C(=O)c2ccccc2)s1	6.9	-0.6	1.5	2.6	1.5
O=C(Nc1ccccc1)c1ccc(NCCc2ccccc2)c([N+](=O)[O-])c1	0.3	-1.2	0.7	1.0	0.8
COc1ccc(-c2nc3ccccc3n2OCC(=O)O)cc1	10.6*	0.3	2.0	2.7	0.7
Cc1cccc(N2CCN(c3nnc(C(F)(F)F)s3)CC2)c1	1.8	-2.1	-0.2	0.5	-2.6
O=C(N[C@H](C(=O)N1CCC[C@H]1C(=O)NC1CCCC1)C1CCCCC1)C1CCCC1	1.4	-1.2	-0.3	/	-1.0
Cc1cccc(C(=O)OCC(=O)NCCCc2ccccc2)c1	2.5	-1.3	0.3	/	-1.2
CC(=O)c1ccc(Oc2ncnc3sccc23)cc1	11.0*	-0.6	2.9	2.7	1.7
COc1ccc(N2C(=O)/C(=C/c3ccc([N+](=O)[O-])cc3)C=C2c2ccccc2)cc1	0.3	1.2*	0.6	1.3	-1.6
COc1ccc(C)cc1-n1nnnc1SCc1nc2ccccc2s1	6.2	1.2*	1.3	0.1	5.9*
CNC(=O)c1ccc(-c2cc3onc(-c4ccccc4)c3c(=O)n2C)cc1	1.0	-1.1	0.5	0.7	2.4
OC(c1ccc(Cl)cc1)C(O)c1nc2ccccc2[nH]1 (stereo not drawn)	1.9	-1.6	-0.8	-0.2	0.3
O=C(N/N=C/c1cc(Cl)ccc1O)c1ccccc1Br	-4.2	1.5*	-0.2	-2.4	-2.9
Cn1cnc(S(=O)(=O)NCc2cccs2)c1	0.8	1.6*	-0.2	2.7	-0.1
CC1CCCN(C(C(=O)Nc2ccc3c(c2)OCO3)c2ccccc2)C1 (stereo not drawn)	6.5	-0.2	0.8	0.2	6.3*
